# Pf growth 48h = Primary qHTS for delayed death inhibitors of the malarial parasite plastid, 48 hour incubation. P. falciparum luciferase growth in erythrocytes, 48 h. Potency, µM (doses to about 28.7 µM), for the others: top-dose activity change, negative = inhibition, usual class: inhibitors. 5.9% of 310,000 active. AID 504832, 2011; further: potency means the concentration at half of the fitted maximal effect; on the % scale 0 is the no-effect control and ±100 the full control effect
#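 Luciferase-expressing parasites in RBCs, 2% Hct / 0.1% parasitemia final; RPMI 1640 + 0.5% Albumax; 37 C, 5% CO2, one generation; luminescence read-out, lower signal = inhibition.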
# Cycloheximide cs = Cycloheximide Counterscreen for Small Molecule Inhibitors of Shiga Toxin; cell reporter, cycloheximide protein synthesis inhibition counterscreen; max response, %; 12% of 300,000 active; in the data active means max response mostly above about 13%, no sharp cut-off; inactive means mostly below about 14%; further: read at 38.3 µM for the half of the compounds with a filed dose; 0% is about no effect
# HCMV inh = qHTS Assay for inhibitors of the human cytomegalovirus (HCMV). HFF cells, HCMV-luciferase reporter, 72 h; hits give low values. activity change, negative = inhibition, % at 57.5 µM. 4.5% of 410,000 active. AID 1259415, 2018; in the data active means activity change below about -60%; inconclusive means no clear call, values can overlap the other calls; inactive means above about -39%; further: on the % scale 0 is the no-effect control and ±100 the full control effect
#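 Steps: HFFs plated, 16 h 37C; compounds added; HCMV-luciferase added to MOI 1 PFU/cell; 72 h 37C; OneGlo reagent, 5 min room temperature; luminescence read, normalized to controls.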
# Pf growth 96h = Primary qHTS for delayed death inhibitors of the malarial parasite plastid, 96 hour incubation | P. falciparum luciferase reporter growth, 96 h | 6.9% of 320,000 active | Potency, µM (highest dose often 28.7 µM), for the others: at the highest dose activity change, negative = inhibition, usual class: inhibitors | AID 504834, 2011; further: potency means the concentration at half of the fitted maximal effect; on the % scale 0 is the no-effect control and ±100 the full control effect
#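 Infected RBCs, 2% Hct / 0.05% parasitemia final; luciferase-reporter P. falciparum; cpd 96 h, 37 C, 5% CO2; luciferase detection reagent; luminescence.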
# Shiga toxin inh = A qHTS for Small Molecule Inhibitors of Shiga Toxin; Vero cells, Shiga toxin protein synthesis inhibition reporter; inhibition, % at 38.7 µM; 9.2% of 290,000 active; AID 2315, 2010; in the data active means inhibition mostly above about 28%, no sharp cut-off; inactive means mostly below about 43%; further: 0% is about no effect
# Starred values were filed as active, the others as inactive; i = inactive; ? = inconclusive; . = no result shown; [ ] = remark or other dose. Shown are actives, neighbours in structure and some others; about 20% of the full set was active somewhere. Unless noted, the call rests on the fitted dose curve; in most records, active means well fitted inhibition curve with a large enough effect; inconclusive means small, poorly fitted or top-dose-only effect, or another doubt; inactive means no such curve, though single readings can be large or run the other way.
SMILES,Pf growth 48h,Cycloheximide cs,HCMV inh,Pf growth 96h,Shiga toxin inh
Cc1onc(-c2c(Cl)cccc2Cl)c1C(=O)N/N=C(\N)COc1ccc(Cl)cc1,2.33µM*,-3.3,-78.1*,?,19.8
COc1cccc(NC(=O)c2c(C)cc(C)cc2CC(C)(C)C(=O)O)c1,19.8%,-1.7,-3.3,5.5%,-14.8
O=C(N/N=C/c1ccc(OCc2ccccc2)cc1)c1cc[n+](Cc2ccccc2)cc1,-2.7%,20.4*,19.6,?,36.9*
CCOC(=O)c1cnc2c(C)cccc2c1NCCc1ccc(OC)c(OC)c1,?,11.1,-0.2,4.15µM*,-10.8
CC(=O)c1nc(-c2ccccc2)sc1C,30.3%,26.0,-10.9,?,76.8*
Cc1ccccc1Cn1c(=O)n(Cc2ccco2)c(=O)c2sc3ccccc3c21,.,.,-69.4*,.,.
COC(=O)c1ccc(/C=C/C(=O)OCC(=O)c2ccc[nH]2)cc1,.,.,1.2,.,.
Cc1c(OC(C)C(=O)NCc2ccccn2)ccc2c3c(c(=O)oc12)CCCC3 (centres undefined),?,6.1,-20.3,1.65µM*,-15.2
Cc1ccc(NC(=O)c2ccc3c(c2)S(=O)(=O)c2ccccc2C3=O)cc1S(=O)(=O)N1CCOCC1,-5.2%,-1.6,1.6,?,-5.3
CSc1ccccc1NC(=O)Nc1cccc(Cl)c1C,31.2%,20.7,-8.3,36.3%,16.6
COc1cc2c(cc1OC)CN(Cc1cc(=O)oc3cc(C)c(Cl)cc13)CC2,9.28µM*,-2.8,-17.5,?,-2.3
COc1ccc(/C=N\NC(=O)c2ccccc2OC)cc1COc1c(F)c(F)c(F)c(F)c1F,0.2%,11.9*,102.2,?,18.6
CCOC(=O)N1CCC(N2Cc3cccc(C(=O)Nc4ccccc4OC)c3C2=O)CC1,9.28µM*,2.1,8.5,?,-9.7
COc1ccc(/C=N/NC(=O)c2ccc(Br)cc2)c(OC)c1,?,23.4*,?,?,46.8
COc1ccc(OCCCC(=O)Nc2cc(S(=O)(=O)N3CCCCC3)ccc2C)cc1,?,.,-7.1,?,.
COc1ccc(-c2noc(C3CCCN(C(=O)CCc4ccccc4)C3)n2)cc1 (centres undefined),-0.1%,14.5*,16.2,206.4%,22.6
Cc1nc2c(-c3ccc(F)cc3)c(C)nn2c(C)c1CCC(=O)NCc1ccc(Cl)cc1,.,.,-3.4,.,.
OCC[C@H]1C[C@@H](O)[C@H](O)[C@]2(CCCO2)O1,.,.,9.3,.,.
O=[N+]([O-])c1cccc(N(CC2CO2)S(=O)(=O)c2ccccc2)c1 (centres undefined),4.9%,-2.6,-5.1,-9.7%,-5.0
COc1ccccc1-n1c(-c2ccccc2F)nc2ccccc2c1=O,.,.,-38.5,.,.
CCOC(=O)CCS(=O)(=O)c1ccc(-c2ccc(S(=O)(=O)CCC(=O)OCC)cc2)cc1,-2.6%,-4.5,-20.8,13.3%,-22.1
COc1ccc(NS(=O)(=O)c2ccc(NN=Cc3ccc(C(=O)O)cc3)c([N+](=O)[O-])c2)cc1,.,.,5.3,.,.
Cc1cccc(C(=O)NC2CCN(C(=O)Nc3ccccc3C)CC2)c1,4.9%,22.4,-102.9*,28.7%,3.8
CN(C)c1ccc(/C=N/N2C(=S)SC(C)(C)C2N(O)C(=O)Nc2ccc([N+](=O)[O-])cc2)cc1 (centres undefined),?,16.0,52.1,?,29.1
N#Cc1ccc(OC(=O)c2cc(-c3ccc(Cl)cc3)on2)cc1,.,.,-11.6,.,.
SMILES,Pf growth 48h,Cycloheximide cs,HCMV inh,Pf growth 96h,Shiga toxin inh
CC(=O)c1c(C)[nH]c(C(=O)OCC(=O)NCCC2=CCCCC2)c1C,13.1µM*,.,?,?,.
COC(CNC(=O)c1cn(C)c2ccc(S(=O)(=O)N3CCOCC3)cc2c1=O)OC,-5.0%,12.4,0.6,9.28µM*,11.4
O=C(Cc1ccccc1)Nc1nc(-c2cccc([N+](=O)[O-])c2)cs1,8.2%,-4.4,-7.6,?,-8.9
O=C(NCc1cccnc1)C1CCCN(S(=O)(=O)c2cccc3nsnc23)C1 (centres undefined),-6.0%,-5.5,?,10.4µM*,-21.6
Cc1ccc(/C=N/Nc2nnc(Cl)c3ccccc23)cc1,210.2%,46.4*,27.9,184.9%,46.3*
COc1cccc(NC(=O)CCCN2C(=O)C3CC=CCC3C2=O)c1 (centres undefined),52.2%,9.0,24.6,43.0%,9.6
COc1ccc(CNC(=O)Oc2ccccc2)cc1Cl,-4.0%,0.9,77.1,.,19.9
Cc1ccc(-c2noc(-c3nnn(-c4ccc(Br)cc4F)c3C)n2)cc1,.,.,-14.9,.,.
CC1CC(C)CN(CC(O)COCCOc2ccc(Br)cc2)C1 (centres undefined),9.28µM*,4.9,-34.3,?,-5.5
Cc1ccc(-c2cc(C(=O)NCCCn3ccnc3)no2)cc1,-19.4%,25.9*,21.4,2.8%,49.6*
Cc1cc(C(=O)Cn2cnc3cc(F)ccc3c2=O)c(C)n1C1CC1,.,.,49.4,.,.
Cc1nn(Cc2ccc(Cl)c(Cl)c2)c(C)c1NC(=O)c1cn(-c2ccccc2)nc1-c1ccccc1,?,-1.6,-28.0,.,-18.1
CCOC(=O)CC(=O)CSc1nc2c(cc1C#N)CCCCCC2,2.33µM*,-1.7,23.5,1.17µM*,13.2
O=C(COc1ccccc1)NC1CC(=O)N(c2ccc3c(c2)OCCO3)C1 (centres undefined),.,.,9.2,.,.
Cc1ccccc1Cn1nnc2c(=O)[nH]c(C3CCCN(C(=O)c4ccc(F)cc4)C3)nc21 (centres undefined),.,.,16.0,.,.
O=C(O)c1cc(-c2ccccc2)nc2ccccc12,1.2%,-0.5,-38.4,?,-2.6
COC(=O)C(c1ccccc1)(c1cn(C)c2ccccc12)C(Nc1ccccc1)c1cccc(Br)c1 (centres undefined),.,.,-14.5,.,.
CCc1ccc(NC(=S)N2CCCC2)cc1,111.2%,36.4*,95.2,-18.4%,78.2*
CCOCc1cnc(C)nc1NCC(=O)c1c(C)n(C)c2ccc(OC)cc12,7.38µM*,-1.8,24.4,-6.2%,5.0
CCOC(=O)c1[nH]c(C)c(C(=O)N2CCN(c3ccc(F)cc3)CC2)c1C,?,-2.3,-18.9,-9.2%,-13.7
CC1CCCCN1S(=O)(=O)c1ccc(C(=O)Nc2nnc(-c3ccncc3)o2)cc1 (centres undefined),?,4.1,-70.8*,?,-4.6
O=C1OCCC1Sc1nnc(-c2cccnc2)n1-c1ccccc1F (centres undefined),19.0%,-2.8,?,19.5%,15.1
CCOC(=O)c1ccc(NC(=O)c2nc[nH]c2C(=O)N[C@@H](CC(C)C)C(=O)OC(C)(C)C)cc1,7.38µM*,-3.4,-25.4,9.28µM*,-1.9
O=C(CSc1nc2ncc(Cl)cc2[nH]1)NCC(=O)Nc1ccc(F)c(F)c1F,57.5%,-0.7,-22.5,0.0%,0.5
